# According to PubChem BioAssay (NCI):
# Compounds without any hit were thinned out: in the full panel of roughly 83,000, 20% have a hit.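 Treatment: one concentration, 48 hours, 96-well format. Scoring: percent growth, with anything below 10 considered active.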 Unmarked numbers belong to inactive results. Activity calls are given as the source filed them.
# Experiments:
# Test in all cases: NCI-60 one-dose screen, 48 h (100 = growth as untreated, 0 = no growth, -100 = all killed)
# HT29 colon = settings: 10 µM
# SNB-19 CNS = settings: 10 µM
# U251 CNS = settings: 10 µM
# PC-3 prostate = settings: 10 µM
# SK-MEL-5 melanoma = settings: 10 µM
# UACC-62 melanoma = settings: 10 µM unless noted
# LOX IMVI melanoma = settings: 10 µM
# SK-MEL-28 melanoma = settings: 10 µM
# SNB-75 CNS = settings: 10 µM
SMILES,growth (HT29 colon),growth (SNB-19 CNS),growth (U251 CNS),growth (PC-3 prostate),growth (SK-MEL-5 melanoma),growth (UACC-62 melanoma),growth (LOX IMVI melanoma),growth (SK-MEL-28 melanoma),growth (SNB-75 CNS)
Nc1ncnc2[nH]ncc12,12.3%,71.3%,42.8%,7.63% (active),15%,-15.9% (active),1.37% (active),28.5%,–
COc1ccccc1NC(=O)C1=C(C)NC(C)=C(C(=O)Nc2ccccc2OC)C1c1cccc([N+](=O)[O-])c1,75.8%,–,76%,41.6%,61.5%,54.5%,69.1%,82.2%,74.2%
CCOC(=O)C(C#N)Cc1ccccc1 (stereo not given),104%,100%,112%,90.2%,117%,111%,107%,120%,–
C/C=C/CC(C)C(O)C1C(=O)NC(CC)C(=O)N(C)CC(=O)N(C)C(CC(C)C)C(=O)NC(C(C)C)C(=O)N(C)C(CC(C)C)C(=O)NC(C)C(=O)NC(C)C(=O)N(C)C(CC(C)C)C(=O)N(C)C(CC(C)C)C(=O)N(C)C(C(C)C)C(=O)N1C (stereo not given),-37.2% (active),41.7%,–,11.7%,2.67% (active),2.53% (active),0.362% (active),-36.4% (active),–
CC(=O)OCC1OC(OC2=C(CC=C(C)C)C(=O)c3ccccc3C2=O)C(OC(C)=O)C(OC(C)=O)C1OC(C)=O (stereo not given),–,61.2%,8.23% (active),-6.07% (active),4.66% (active),-23.8% (active),6.88% (active),30.3%,–
NC(=S)NN=C1CCCC1,–,105%,73.2%,89.9%,97.8%,103%,88.6%,101%,99.3%
C=CCNC(=O)c1ccc(OC)cc1,129%,92.1%,101%,104%,103%,–,111%,144%,117%
O=C(NC1CCCCC1)OCc1c(COC(=O)NC2CCCCC2)c(-c2ccc(Cl)c(Cl)c2)n2c1CCC2,26.7%,44.5%,29.4%,55.1%,41.6%,9.04% (active),13.3%,75.6%,15.7%
Cc1cc(O)ccc1O,114%,112%,107%,97.7%,88.6%,80.8%,92.5%,108%,114%
CC(C)C1CCCCC1O (stereo not given),106%,104%,100%,98.3%,103%,102%,96.3%,116%,108%
c1ccc2c(c1)Sc1ccccc1S2,105%,100%,93.4%,91.4%,101%,102%,98.2%,110%,89.6%
CCCCCC(C)(CC(=O)O)CC(=O)O,–,116%,102%,99.6%,101%,119%,112%,108%,97.4%
COC(=O)Nc1nc2ccc(C(=O)c3cccs3)cc2[nH]1,2.02% (active),29.9%,16.6%,22.7%,-21.1% (active),34.2%,28.4%,56.3%,32.8%
CCOC(=O)C/C(C)=N\O,98.9%,99.2%,–,96.8%,100%,107%,100%,121%,118%
CC(=O)c1ccc(N=C(C#N)C2=C(O)c3ccccc3C2=O)cc1,98.7%,101%,–,100%,–,109%,–,113%,–
COc1ccc2c(NCCCCCCCCNc3c4ccccc4nc4cc(OC)ccc34)c3ccccc3nc2c1,-100% (active),-86.7% (active),-100% (active),-100% (active),-100% (active),–,-98.6% (active),-100% (active),-100% (active)
CC1OC(Oc2c(-c3ccc(O)c(O)c3)oc3cc(O)cc(O)c3c2=O)C(O)C(O)C1O (stereo not given),107%,105%,104%,95.5%,91.8%,103%,–,105%,96.5%
O=C(Nc1cc(-c2ccccc2)[nH]n1)c1ccc(Cl)cc1,67.2%,65.2%,70.2%,75.9%,87.6%,79.7%,89.5%,117%,–
Cc1nc2ccccc2c2nnc(SCC(=O)N(Cc3ccccc3)c3ccccc3)n12,96.1%,102%,98%,84.1%,45.1%,84.7%,91.6%,109%,90.4%
COC(=O)/C=C\C(=O)OC,103%,109%,105%,93.1%,106%,101%,102%,112%,–
O=[N+]([O-])c1ccc(-c2ncc(-c3ccc(Br)cc3)o2)cc1,98.3%,99.9%,95.8%,89.8%,89.4%,93.3%,104%,114%,122%
